# Results reported in PubChem BioAssay (NCATS).
# Several values for one entry are separate records, joined by “and”; a condition that tells them apart may be missing. Equal values may be shown once. Results filed as inconclusive are left out. Entries that show only a call come without a potency. A number with no mark means an inactive call. Activity calls are given as the source filed them. Calls follow the shape of the dose curve; as a rule, active = well fitted curve in the direction sought with a large enough effect; inconclusive = small, poorly fitted or top-dose-only effect, or another doubt; inactive = no such curve, though single readings can be large; an effect the other way counts as inactive or inconclusive.
# Key:
# [1] = target: Cytochrome P450 3A7 (Homo sapiens) (UniProt P24462); experiment: Cytochrome P450 family 3 subfamily A member 7 (CYP3A7) small molecule antagonists: luciferase biochemical qHTS assay (AID 1963596); also: nearly all actives have a fitted effect of over 40% in size
# Cytochrome P450 3A7 (Homo sapiens), sequence (P24462 whole entry, looked up): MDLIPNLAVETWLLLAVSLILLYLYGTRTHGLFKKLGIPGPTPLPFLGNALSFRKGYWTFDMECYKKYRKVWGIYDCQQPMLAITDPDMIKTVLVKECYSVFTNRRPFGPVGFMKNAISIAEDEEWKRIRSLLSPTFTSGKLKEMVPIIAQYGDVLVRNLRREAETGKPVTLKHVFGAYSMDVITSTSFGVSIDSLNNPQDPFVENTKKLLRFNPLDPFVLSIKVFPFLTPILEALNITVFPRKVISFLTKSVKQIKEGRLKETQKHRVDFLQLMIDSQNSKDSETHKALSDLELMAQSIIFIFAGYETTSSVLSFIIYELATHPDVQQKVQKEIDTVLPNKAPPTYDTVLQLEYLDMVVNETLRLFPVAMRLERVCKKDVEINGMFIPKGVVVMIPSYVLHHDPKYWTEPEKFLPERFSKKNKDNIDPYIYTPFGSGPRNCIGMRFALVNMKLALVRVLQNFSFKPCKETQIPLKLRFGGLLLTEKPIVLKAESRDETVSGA
# Method in brief: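 Recombinant CYP3A7 P450-Glo luminescent assay: enzyme-proluciferin substrate mix preincubated with compound 10 min at room temperature, reaction started with NADPH regeneration system for 1 h. Luciferin detected by luminescence; ketoconazole as positive control.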
# [2] = Viability qHTS for spleen associated tyrosine kinase inhibitor (SYKi) drug resistant MV4-11 cells (AID 1963824); also: nearly all actives have a fitted effect of over 35% in size; also: potency is read from the fitted curve at half-maximal effect
# Method in brief: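 CellTiter-Glo luminescence, read 10 min after reagent addition, reports viability after a 72 hr compound exposure. Cells are an MV4-11 line made resistant to SYK inhibition, seeded at 500 per well onto compound-containing plates.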
# [3] = Cellular viability qHTS for adrenocortical cancer (ACC) cell line SW-13 (AID 1963989); conditions: SW-13 ACC cells viability, CellTiter-Glo, 48 h; activity (max response): hits give low values; also: nearly all actives have a fitted effect of over 65% in size; also: potency is read from the fitted curve at half-maximal effect;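 as to activity (max response): cells grown in serum-free medium with ITS supplement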
# Method in brief: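 SW-13 cells in ITS-supplemented serum-free DMEM were plated overnight, then exposed for 48 h at 37C to compound titrations (up to 46 uM final). Viability was read by CellTiter-Glo luminescence; four-parameter logistic fits gave IC50 and efficacy.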
# [4] = Cellular viability qHTS for adrenocortical cancer (ACC) cell line NCI-H295R (AID 1963990); also: nearly all actives have a fitted effect of over 60% in size; also: potency is read from the fitted curve at half-maximal effect
# Method in brief: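 Luminescent ATP read-out (CellTiter-Glo, 20 min RT) after 48 h drug exposure of NCI-H295R cells; a titration up to 46 uM final. Data normalized to doxorubicin (100% inhibition) and DMSO (0%); 4-parameter fit gives IC50, max response.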
compound,measurement,setting,value
NC[C@H]1O[C@H](O[C@H]2[C@H](O[C@@H]3O[C@H](CO)[C@@H](O)[C@H]3O)C(O)[C@H](N)C[C@@H]2N)[C@H](N)[C@@H](O)[C@@H]1O (stereo not given in full),"activity change, negative = inhibition",[1],16.1% [at 11.5 µM]
same,"viability, % of control",[2],95.3% [at 9.25 µM]
same,activity (max response),[3],8.3%
same,"activity change, negative = viability loss",[4],0.419% [at 9.17 µM]
O=C1NS(=O)(=O)c2ccccc21,Potency,[1],inactive
same,Potency,[2],inactive
same,activity (max response),[3],0.607%
same,Potency,[4],inactive
Cc1cc(NC(=O)C2=C(O)c3ccccc3S(=O)(=O)N2C)no1,Potency,[1],inactive
same,Potency,[2],inactive
same,activity (max response),[3],-0.835%
same,Potency,[4],inactive
COc1cc(N2CCC(N3CCN(C)CC3)CC2)ccc1Nc1ncnc(Nc2ccccc2S(=O)(=O)C(C)C)n1,Potency,[1],inactive
same,Potency,[2],2.06 µM (active) and 2.63 µM (active)
same,Potency,[3],11.2 µM (active)
same,Potency,[4],8.91 µM (active)
CCOc1ccccc1C(N)=O,Potency,[1],inactive
same,Potency,[2],9.44 µM (active)
same,activity (max response),[3],2.11%
same,Potency,[4],inactive
O=C1OC(OC(=O)c2cccnc2Nc2cccc(C(F)(F)F)c2)c2ccccc21 (stereo not given),Potency,[1],inactive
same,Potency,[2],inactive
same,activity (max response),[3],6.27%
same,Potency,[4],inactive
Oc1ccccc1C=NCc1ccccc1,Potency,[1],inactive
same,Potency,[2],inactive
same,activity (max response),[3],6.8%
same,Potency,[4],inactive
CNC(=O)c1c(I)c(NC(=O)CCCCC(=O)Nc2c(I)c(C(=O)O)c(I)c(C(=O)NC)c2I)c(I)c(C(=O)O)c1I,Potency,[1],inactive
same,Potency,[2],inactive
same,activity (max response),[3],-7.54%
same,Potency,[4],inactive
CCCCCCCCCCCCCCCC(=O)O,Potency,[1],inactive
same,Potency,[2],inactive
same,activity (max response),[3],8.9%
same,Potency,[4],inactive
O=C(O)CC1CCC(c2ccc(-c3ccc(Nc4ccc(C(F)(F)F)nc4)cn3)cc2)CC1 (stereo not given),Potency,[1],inactive
same,Potency,[2],18.6 µM (active)
same,activity (max response),[3],-23.1%
same,Potency,[4],inactive
O=C1O[C@H](CO)[C@@H](O)[C@H](O)[C@H]1O,Potency,[1],inactive
same,Potency,[2],inactive
same,activity (max response),[3],5.91%
same,Potency,[4],inactive
CC(C)CCCC(C)N (stereo not given),Potency,[1],inactive
same,Potency,[2],inactive
same,activity (max response),[3],3.28%
same,Potency,[4],inactive
OCC(O)CN1CCN(c2ccccc2)CC1 (stereo not given),Potency,[1],inactive
same,Potency,[2],inactive
same,activity (max response),[3],-5.47%
same,Potency,[4],inactive
CN=C(N)NC(=O)Nc1c(C)cccc1C,Potency,[1],inactive
same,Potency,[2],inactive
same,activity (max response),[3],-3.82%
same,Potency,[4],inactive
CN1Cc2cc(C(=O)N3CCC(C4CCNCC4)CC3)ccc2N[C@@H](CC(=O)O)C1=O,Potency,[1],inactive
same,Potency,[2],inactive
same,activity (max response),[3],10.2%
same,Potency,[4],inactive
Clc1ccccc1-c1nc(-c2ccncc2)no1,Potency,[1],inactive
same,Potency,[2],11.9 µM (active)
same,activity (max response),[3],-7.1%
same,Potency,[4],inactive
CCCOC(=O)c1ccc(O)cc1,Potency,[1],inactive
same,Potency,[2],0.0863 µM (active)
same,Potency,[4],inactive
Cc1c(C(=O)N2CCOc3ccc(-c4ccc(N)nc4)cc3C2)ccc(S(C)(=O)=O)c1F,Potency,[1],inactive
same,Potency,[2],3.26 µM (active)
same,Potency,[4],8.91 µM (active)
